# An excerpt weighted towards active compounds, which were near 17% of everything screened.
# HepG2 viability – HepG2 cytotoxicity, counter-screen for TGF-b inhibitors. HepG2 CAGA-GFP viability, ATP luminescence, 18 h. Potency, µM (top dose mostly 46.1 µM), for the others: at the top dose activity change, negative = cytotoxicity, actives largely listed as cytotoxic. 410,000 compounds, 0.76% hits. AID 588856
#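 HepG2 CAGA-GFP cells (1000/well, DMEM with 1% FBS) received compound, then TGF-beta at 500 pg/mL final, and were incubated 18 hours at 37 degrees C. Viability was read by CellTiter-Glo luminescence. Media-only wells were set as complete cell-killing and DMSO as no toxicity.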
# TDP1 cell noCPT – qHTS for Inhibitors of human tyrosyl-DNA phosphodiesterase 1 (TDP1): qHTS in cells in absence of CPT | AID 686978, 2013 | Potency, µM (top dose mostly 46.2 µM), inactives show at the top dose activity change, negative = growth inhibition, usual class: inhibitors | 420,000 compounds, 15% hits | DT40 Tdp1-/- hTDP1 cells, no CPT, ATP luminescence, 48 h; further: on the % scale 0 is the no-effect control and ±100 the full control effect; nearly all actives have a fitted effect of over 55% in size
#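 Chicken DT40 Tdp1-/- cells stably complemented with human TDP1 were seeded at 400 cells/well with DMSO in place of 20 nM camptothecin. After compound pinning, cells grew at least 48 hr at 37 °C; viability read by CellTiter-Glo luminescence.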
# ATXN viability – viability counter-screen for ATXN expression inhibitors. S2 cells (HEK-293 line with an ATXN2-luciferase reporter) viability, CellTiter-Fluor protease fluorescence, 24 h. Potency, µM (series often up to 56.7 µM), actives largely listed as cytotoxic. 400,000 compounds, 0.49% hits. AID 651635; further: nearly all actives have a fitted effect of over 40% in size
# ATXN2 expr inh – inhibitors of ATXN2 expression | HEK-293 ATXN2-luciferase reporter, luminescence, 24 h | Potency, µM (titrated, usually from 57 µM), for inactives: at the top dose activity change, negative = inhibition, actives largely listed as inhibitors | 360,000 compounds, 0.72% hits; further: on the % scale 0 is the no-effect control and ±100 the full control effect; nearly all actives have a fitted effect of over 55% in size
#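 ATXN2-luciferase reporter cells (luciferase flanked by upstream and downstream ATXN2 gene portions) were treated 24 h at 37 °C with compounds at up to 57 uM. SteadyGlo luminescence gave expression; GF-AFC fluorescence gave viability.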
# TGFb SMAD3 inh – blocks TGF-b signaling | HepG2 CAGA-GFP TGF-b/SMAD3 reporter, GFP fluorescence, 18 h; TGF-beta stimulated, 500 pg/mL final | Potency, µM (highest dose often 46.1 µM), without a hit: at the top dose activity, negative = inhibition, hits mostly inhibitors | 410,000 compounds, 1.2% hits; further: on the % scale 0 is the no-effect control and ±100 the full control effect; nearly all actives have a fitted effect of over 65% in size
#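 GFP signal (ex488/em500-530) from TGF-beta-stimulated HEPG2 CAGA-GFP cells, 500 pg/mL final, 18 h at 37 degrees C in DMEM plus 1% FBS, normalized to unstimulated and DMSO-stimulated controls.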
# TDP1 cell CPT – growth inhibition of DT40 Tdp1-/-;hTDP1 cells with camptothecin (screen for TDP1 inhibitors). chicken DT40 Tdp1-/-;hTDP1 cells + 20 nM CPT, ATP luminescence, 48 h. Potency, µM (highest dose often 46.2 µM), for inactives: top-dose activity change, negative = growth inhibition, usual class: inhibitors. 420,000 compounds, 12% hits. AID 686979; further: on the % scale 0 is the no-effect control and ±100 the full control effect; nearly all actives have a fitted effect of over 55% in size
#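 Chicken DT40 Tdp1-/- cells complemented with human TDP1, 400 cells/well, exposed to compounds plus 20 nM camptothecin for at least 48 h at 37 C; viability read as ATP content by CellTiter-Glo luminescence.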
# Starred values were filed as active, the others as inactive; i = inactive; ? = inconclusive; . = no result shown; [ ] = another dose, or the depositor's remark. The call rests on the fitted dose curve; in most records, active means well fitted curve in the direction sought with a large enough effect; inconclusive means small, poorly fitted or top-dose-only effect, or another doubt; inactive means no such curve, though single readings can be large; an effect the other way counts as inactive or inconclusive. Potency means the concentration at half of the fitted maximal effect.
SMILES,HepG2 viability,TDP1 cell noCPT,ATXN viability,ATXN2 expr inh,TGFb SMAD3 inh,TDP1 cell CPT
O=C1c2sc3nc4ccccc4n3c2C(=O)N1c1ccccc1Cl,-27.8%,7.31µM*,i,9.0%,-5.1%,2.59µM*
O=C(Nc1nc(-c2ccc(Cl)s2)cs1)c1cccs1,-41.6%,18.4µM*,i,8.5%,?,23.1µM*
CCOC(=O)c1cc(-c2ccc(OC)cc2)n(CCC(=O)Nc2ccccc2OC)c1C,-29.1%,20.6µM*,?,?,0.9%,14.6µM*
Cc1nc(CCNC(=O)COc2ccccc2)cs1,-19.1%,-20.9%,i,-2.1%,-2.7%,3.2%
Cc1cccc(C)c1NC(=O)c1nc(S(=O)(=O)Cc2ccccc2)ncc1Cl,-177.9%,2.91µM*,?,?,11.2µM*,2.59µM*
CCOCCCn1c(SCC(=O)Nc2ccccc2Cl)nc2c(oc3ccccc32)c1=O,-1.9%,7.31µM*,i,2.2%,-6.5%,?
COc1ccccc1-c1cnc(C(O)c2ccc(SC)cc2)[nH]1 (centres undefined),-15.8%,?,i,13.0%,17.0%,29.1µM*
CCOc1cc(NC(=O)c2ccccn2)c(OCC)cc1NC(=O)c1ccccc1,-35.0%,20.6µM*,i,-9.9%,0.0%,?
C#CCN(C[C@H]1[C@H](OC(=O)NCc2ccccc2)[C@H](OC(=O)NCc2ccccc2)C[C@@H](C(=O)OC)[C@H]1C(=O)OC)S(=O)(=O)c1ccc(C)cc1,5.4%,-104.9%,?,3.2%,-2.6%,-106.8%
O=C(NCCC1CCCCN1S(=O)(=O)c1ccccc1)C(=O)NCc1ccncc1 (centres undefined),-12.1%,?,i,-6.5%,1.2%,5.7%
CC1(C)S[C@@H]2[C@H](NC(=O)Cc3ccccc3)C(=O)N2[C@H]1C(=O)O (tested in a mixture with another compound),.,?,i,7.9%,.,-2.4%
COc1ccccc1N1CCN(Cc2cc(=O)oc3cc(C)ccc23)CC1,-34.5%,?,i,-11.1%,-7.2%,23.1µM*
O=C(NCc1ccc(F)cc1)C(=O)NCC(c1ccco1)S(=O)(=O)c1cccs1 (centres undefined),-8.9%,?,.,.,?,?
COC(=O)N1CCCCC1c1cc(C(=O)Nc2cccc3c2CCCC3)no1 (centres undefined),-3.9%,?,i,14.7%,4.3%,?
CC1CCCCN1N=Nc1nc2c([nH]1)c(=O)n(C)c(=O)n2C (centres undefined),-5.0%,?,i,12.0%,2.1%,?
Cn1c(-c2ccc3c(c2)OCO3)cnc1NCc1ccccc1Cl,-29.0%,14.6µM*,i,.,-29.5%,?
O=C(NC1CCCCC1)C(CCc1ccccc1)n1c(=O)c(-c2ccccc2)nc2ccccc21 (centres undefined),.,-28.6%,.,.,.,?
COc1ccc(Cc2nnc(N/N=C/c3ccc(Br)cc3)[nH]c2=O)cc1OC,-8.1%,2.0%,i,0.9%,-0.5%,-0.6%
O=S(=O)(NN=Cc1cccc(Cl)c1)c1ccccc1,8.1%,?,i,19.9%,0.2%,?
O=C(NCC(c1cccnc1)N1CCN(Cc2ccccc2)CC1)C(=O)Nc1ccc(Cl)cc1 (centres undefined),-56.4%,7.31µM*,?,?,?,13µM*
O=C[C@H](O)[C@@H](O)[C@H](O[C@H]1O[C@H](CO)[C@@H](O[C@H]2O[C@H](CO)[C@@H](O)[C@H](O)[C@H]2O)[C@H](O)[C@H]1O)[C@H](O)CO,.,-1.8%,i,.,.,-6.3%
CC[n+]1oc(-c2ccccc2)cc1C,3.5%,-24.1%,i,-2.7%,10.4%,5.2%
COc1cc(/C=C(\C#N)c2nc(-c3cc4ccccc4oc3=O)cs2)ccc1O,0.7%,18.4µM*,i,0.3%,1.9%,18.4µM*
COc1ccc(C(=O)N2CCC3(CCN(Cc4ccncc4)CC3)CC2)cc1,.,?,.,.,.,-2.1%
CN(CCCC(=O)NCc1ccccc1)S(=O)(=O)c1ccc([N+](=O)[O-])cc1,-0.1%,-10.1%,i,-19.3%,-13.9%,?

# Compound activity from PubChem BioAssay.
